# “And” between values parts separate entries of the source, which are not always exact repeats. Identical values can stand only once. A number with no mark means an inactive call. Entries that show only a call come without a potency. The source made the active and inactive calls. Unless noted, calls come from the whole dose curve; as a rule, active = well fitted curve in the direction sought with a large enough effect in the repeat runs; inconclusive = weak or mixed curves; inactive = no such curve, though single readings can be large; an effect the other way counts as inactive or inconclusive.
# Tests used:
# [1] = qHTS assay to identify small molecule antagonists of the glucocorticoid receptor (GR) signaling pathway - cell viability counter screen (AID 720693); note: nearly all actives have a fitted effect of over 55% in size; note: potency is the fitted concentration of half-maximal effect
# [2] = qHTS assay for identifying genotoxic compounds that show differential cytotoxicity against isogenic chicken DT40 cell lines with known DNA damage response pathways - wild type cell line (AID 743012); note: nearly all actives have a fitted effect of over 60% in size; note: potency is the fitted concentration of half-maximal effect
# Summary of the method: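 Luminescent ATP viability signal (CellTiter-Glo, 30 min RT) recorded after wild type DT40 cells were incubated with compounds for 40 h at 37 C/5% CO2.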
# [3] = qHTS assay for identifying genotoxic compounds that show differential cytotoxicity against isogenic chicken DT40 cell lines with known DNA damage response pathways - Rad54/Ku70 mutant cell line (AID 743015); note: nearly all actives have a fitted effect of over 60% in size; note: potency is the fitted concentration of half-maximal effect
# [4] = qHTS assay to identify small molecule antagonists of the androgen receptor (AR) signaling pathway - cell viability counter screen (AID 743033; note: nearly all actives have a fitted effect of over 45% in size)
# [5] = qHTS assay to identify small molecule antagonists of the androgen receptor (AR) signaling pathway using the MDA cell line - cell viability counter screen (AID 743041; note: nearly all actives have a fitted effect of over 45% in size)
# Summary of the method: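 Compound exposure lasted 16 h at 37C in MDA-kb2 AR-luc cells stimulated with R1881. Protease-based CellTiter-Fluor reagent was applied for the final 30 min and fluorescence measured.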
# [6] = qHTS assay to identify small molecule antagonists of the thyroid receptor (TR) signaling pathway - cell viability counter screen (AID 743064); note: nearly all actives have a fitted effect of over 50% in size; note: potency is the fitted concentration of half-maximal effect
# Summary of the method: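 In rat pituitary GH3.TRE-Luc reporter cells co-exposed to compound and 1 nM T3 for 23.5 h, cytotoxicity was assessed with CellTiter-Fluor in the same wells, read by fluorescence.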
# [7] = qHTS assay to identify small molecule antagonists of the thyroid receptor (TR) signaling pathway (AID 743065); note: nearly all actives have a fitted effect of over 55% in size; note: potency is the fitted concentration of half-maximal effect; for activity, negative = inhibition: series mostly up to about 70 µM
# Summary of the method: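 GH3.TRE-Luc rat pituitary cells (two TREs driving luciferase) were dosed with compound, then stimulated with 1 nM T3 (final) for 23.5 h at 37 C. ONE-Glo luminescence was the read-out, with CellTiter-Fluor fluorescence as the cytotoxicity counter-screen.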
# [8] = system: thyroid hormone receptor (rat, GH3 cells); experiment: qHTS assay to identify small molecule agonists of the thyroid receptor (TR) signaling pathway (AID 743066; calls by dose curve; note: potency is the fitted concentration of half-maximal effect)
# [9] = qHTS assay to identify small molecule antagonists of the estrogen receptor alpha (ER-alpha) signaling pathway - cell viability counter screen (AID 743074; calls by dose curve; note: nearly all actives have a fitted effect of over 45% in size)
# [10] = qHTS assay to identify small molecule antagonists of the estrogen receptor alpha (ER-alpha) signaling pathway using the BG1 cell line - cell viability counter screen (AID 743081);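 note: compound given together with 17beta-estradiol as the ER stimulus; nearly all actives have a fitted effect of over 45% in size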; note: potency is the fitted concentration of half-maximal effect; for activity change, negative = cytotoxicity: series mostly up to about 70 µM
# [11] = biological target: Aromatase (Homo sapiens) (UniProt P11511); experiment: qHTS assay to identify aromatase inhibitors (AID 743083); note: nearly all actives have a fitted effect of over 55% in size; note: potency is the fitted concentration of half-maximal effect; for activity, negative = inhibition: series mostly up to about 70 µM
# Sequence of Aromatase (Homo sapiens) (P11511 whole entry, looked up): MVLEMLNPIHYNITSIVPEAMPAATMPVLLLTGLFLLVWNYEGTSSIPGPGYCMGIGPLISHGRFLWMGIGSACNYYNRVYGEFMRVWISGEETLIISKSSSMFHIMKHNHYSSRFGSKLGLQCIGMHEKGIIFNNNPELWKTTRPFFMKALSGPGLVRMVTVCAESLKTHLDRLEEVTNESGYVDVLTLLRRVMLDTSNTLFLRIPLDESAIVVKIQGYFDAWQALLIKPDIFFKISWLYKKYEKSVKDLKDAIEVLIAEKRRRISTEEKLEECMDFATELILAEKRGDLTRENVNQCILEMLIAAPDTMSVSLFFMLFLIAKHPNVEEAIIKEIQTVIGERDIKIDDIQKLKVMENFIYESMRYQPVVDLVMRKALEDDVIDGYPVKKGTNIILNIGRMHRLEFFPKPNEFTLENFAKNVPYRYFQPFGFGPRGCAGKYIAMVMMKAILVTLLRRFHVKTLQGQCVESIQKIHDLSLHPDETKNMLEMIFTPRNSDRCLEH
# [12] = qHTS assay to identify aromatase inhibitors - cell viability counter screen (AID 743084);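 note: cells stimulated with testosterone during compound exposure; nearly all actives have a fitted effect of over 55% in size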; note: potency is the fitted concentration of half-maximal effect
# [13] = biological target: Estrogen receptor (Homo sapiens) (UniProt P03372); experiment: qHTS assay to identify small molecule antagonists of the estrogen receptor alpha (ER-alpha) signaling pathway (AID 743069; active = well fitted curve in the direction sought with a large enough effect in the signal ratio in the repeat runs, not every such curve was filed as active; inconclusive = weak or mixed curves, or effect the other way; inactive = no such curve, though single readings can be large or run the other way; the % refers to the signal ratio; note: potency is the fitted concentration of half-maximal effect)
# Sequence of Estrogen receptor (Homo sapiens) (P03372 whole entry, looked up): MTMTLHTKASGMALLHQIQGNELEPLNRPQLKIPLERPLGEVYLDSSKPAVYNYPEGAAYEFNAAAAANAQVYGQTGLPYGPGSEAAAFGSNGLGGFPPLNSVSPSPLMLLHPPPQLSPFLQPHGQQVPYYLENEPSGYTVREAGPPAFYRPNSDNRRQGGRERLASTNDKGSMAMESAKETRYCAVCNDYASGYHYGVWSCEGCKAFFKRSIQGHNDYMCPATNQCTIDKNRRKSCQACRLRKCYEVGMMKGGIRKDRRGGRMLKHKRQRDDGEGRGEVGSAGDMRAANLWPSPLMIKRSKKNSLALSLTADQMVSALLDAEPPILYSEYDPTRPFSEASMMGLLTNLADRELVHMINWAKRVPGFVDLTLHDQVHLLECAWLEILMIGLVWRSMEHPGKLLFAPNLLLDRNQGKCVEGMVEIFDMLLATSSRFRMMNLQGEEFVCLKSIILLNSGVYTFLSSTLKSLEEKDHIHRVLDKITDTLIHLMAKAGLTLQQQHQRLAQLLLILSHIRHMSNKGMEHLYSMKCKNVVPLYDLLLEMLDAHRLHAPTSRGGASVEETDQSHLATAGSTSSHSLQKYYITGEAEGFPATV
# Summary of the method: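 In this cell-based reporter format, GripTite HEK293 cells harbouring ER-alpha-UAS-bla were grown overnight with 2% charcoal-stripped FBS, dosed with DMSO-dissolved compounds, then challenged with 17beta-estradiol. After 18 hr at 37C, beta-lactamase activity was detected by FRET fluorescence.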
# [14] = biological target: Estrogen receptor (Homo sapiens) (UniProt P03372); experiment: qHTS assay to identify small molecule agonists of the estrogen receptor alpha (ER-alpha) signaling pathway (AID 743075; calls by dose curve)
# [15] = qHTS assay to identify small molecule antagonists of the estrogen receptor alpha (ER-alpha) signaling pathway using the BG1 cell line (AID 743080; calls by dose curve;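 note: BG1 cells stimulated with 17beta-estradiol alongside compound; nearly all actives have a fitted effect of over 25% in size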; note: potency is the fitted concentration of half-maximal effect)
# Summary of the method: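 Readout is ONE-Glo luminescence, taken 30 min at room temperature after reagent addition, preceded by a CellTiter-Fluor viability read; BG1-Luc-4E2 cells had received compound and 17beta-estradiol for 21.5 h at 37 C.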
# [16] = qHTS assay for identifying genotoxic compounds that show differential cytotoxicity against isogenic chicken DT40 cell lines with known DNA damage response pathways - Rev3 mutant cell line (AID 743014); note: nearly all actives have a fitted effect of over 55% in size; note: potency is the fitted concentration of half-maximal effect
# [17] = biological target: Androgen receptor (Homo sapiens) (UniProt P10275); experiment: qHTS assay to identify small molecule agonists of the androgen receptor (AR) signaling pathway (AID 743036; active = well fitted activation curve with a large enough effect in the signal ratio in the repeat runs, with a control signal flat, not every such curve was filed as active; inconclusive = weak or mixed curves, or effect the other way; inactive = no such curve, though single readings can be large or run the other way; the % refers to the signal ratio)
# Sequence of Androgen receptor (Homo sapiens) (P10275 whole entry, looked up): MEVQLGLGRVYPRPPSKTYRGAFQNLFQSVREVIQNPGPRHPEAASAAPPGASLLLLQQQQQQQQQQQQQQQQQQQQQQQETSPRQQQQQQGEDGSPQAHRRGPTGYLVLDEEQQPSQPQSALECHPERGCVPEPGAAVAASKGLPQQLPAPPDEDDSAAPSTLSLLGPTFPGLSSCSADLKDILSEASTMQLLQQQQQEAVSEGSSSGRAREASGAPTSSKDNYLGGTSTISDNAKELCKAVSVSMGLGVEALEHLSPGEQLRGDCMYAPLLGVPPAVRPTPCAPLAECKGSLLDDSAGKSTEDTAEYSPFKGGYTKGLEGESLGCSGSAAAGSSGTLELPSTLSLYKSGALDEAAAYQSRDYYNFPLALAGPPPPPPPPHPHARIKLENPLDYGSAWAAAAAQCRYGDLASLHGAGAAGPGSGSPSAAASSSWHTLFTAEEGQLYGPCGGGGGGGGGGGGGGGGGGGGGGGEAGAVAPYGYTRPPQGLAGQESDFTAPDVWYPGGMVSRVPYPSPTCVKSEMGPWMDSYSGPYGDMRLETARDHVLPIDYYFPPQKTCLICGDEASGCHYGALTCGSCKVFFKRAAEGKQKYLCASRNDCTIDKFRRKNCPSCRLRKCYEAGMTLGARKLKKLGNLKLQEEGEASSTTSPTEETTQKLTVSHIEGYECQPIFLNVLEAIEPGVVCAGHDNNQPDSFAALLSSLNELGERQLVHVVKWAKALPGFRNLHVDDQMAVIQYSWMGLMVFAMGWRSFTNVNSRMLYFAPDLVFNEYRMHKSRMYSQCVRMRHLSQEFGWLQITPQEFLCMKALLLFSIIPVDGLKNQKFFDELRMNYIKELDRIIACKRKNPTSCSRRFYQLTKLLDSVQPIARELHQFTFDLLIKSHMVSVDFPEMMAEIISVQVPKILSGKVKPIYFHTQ
# Summary of the method: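 Cell-based FRET reporter assay: HEK293 line with a UAS-beta-lactamase construct, compounds added in DMSO, 16 h exposure at 37C, then 2 h substrate step at room temperature and fluorescence intensity read.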
# [18] = biological target: Androgen receptor (Homo sapiens) (UniProt P10275); experiment: qHTS assay to identify small molecule antagonists of the androgen receptor (AR) signaling pathway using the MDA cell line (AID 743042; note: nearly all actives have a fitted effect of over 55% in size)
# Summary of the method: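 MDA-kb2 breast carcinoma cells carrying MMTV-luciferase (AR/GR responsive) were co-treated with compounds and the agonist R1881 for 16 h at 37C. Inhibition read as ONE-Glo luminescence; CellTiter-Fluor fluorescence measured in parallel for cytotoxicity.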
# [19] = biological target: Estrogen receptor (Homo sapiens) (UniProt P03372); experiment: qHTS assay to identify small molecule agonists of the estrogen receptor alpha (ER-alpha) signaling pathway using the BG1 cell line (AID 743079); note: nearly all actives have a fitted effect of over 20% in size; note: potency is the fitted concentration of half-maximal effect
compound,measurement,setting,value
O=C(NCCO[N+](=O)[O-])c1cccnc1,Potency,[1],inactive
same,Potency,[2],inactive
same,Potency,[3],inactive
same,Potency,[4],inactive
same,Potency,[5],inactive
same,Potency,[6],inactive
same,Potency,[7],inactive
same,Potency,[8],inactive
same,Potency,[9],inactive
same,Potency,[10],inactive
same,Potency,[11],inactive
same,Potency,[12],inactive
Cn1c(=O)cc(Oc2ccc(F)cc2F)c2cnc(NCC(C)(C)O)nc21,Potency,[1],inactive
same,Potency,[2],inactive
same,Potency,[3],27.3 µM (active)
same,Potency,[4],inactive
same,Potency,[6],inactive
same,Potency,[7],inactive
same,Potency,[8],inactive
same,Potency,[13],inactive
same,Potency,[9],inactive
same,Potency,[14],inactive
same,Potency,[15],19.3 µM (active)
same,Potency,[10],inactive
same,Potency,[11],inactive
same,Potency,[12],inactive
OCCNCc1ccccc1,Potency,[1],inactive
same,Potency,[16],inactive
same,Potency,[3],inactive
same,Potency,[4],inactive
same,Potency,[17],inactive
same,Potency,[5],inactive
same,Potency,[18],inactive
same,Potency,[6],inactive
same,Potency,[7],inactive
same,Potency,[8],inactive
same,Potency,[9],inactive
same,Potency,[14],inactive
same,Potency,[19],inactive
same,Potency,[15],inactive
same,Potency,[10],inactive
same,Potency,[11],inactive
same,Potency,[12],inactive
O=S(=O)(Oc1ccc(Cl)cc1)c1ccccc1,Potency,[1],inactive
same,Potency,[16],61.1 µM (active)
same,Potency,[3],54.5 µM (active)
same,Potency,[4],inactive
same,Potency,[5],inactive
same,Potency,[6],inactive
same,Potency,[7],inactive
same,Potency,[8],inactive
same,Potency,[13],inactive
same,Potency,[9],inactive
same,Potency,[14],inactive
same,Potency,[15],inactive
same,Potency,[10],inactive
same,Potency,[11],inactive
same,Potency,[12],inactive
Cc1ccccc1S(=O)(=O)O,Potency,[1],inactive
same,Potency,[16],inactive
same,Potency,[3],inactive
same,Potency,[4],inactive
same,Potency,[5],inactive
same,Potency,[6],inactive
same,Potency,[7],inactive
same,Potency,[8],inactive
same,Potency,[9],inactive
same,Potency,[10],inactive
OCc1cc(C(O)CNCCCCCCOCCCCc2ccccc2)ccc1O (centres undefined),Potency,[1],inactive
same,Potency,[2],3.35 µM (active) and 2.37 µM (active)
same,Potency,[16],5.96 µM (active) and 4.73 µM (active)
same,Potency,[6],7.5 µM (active) and 11.9 µM (active)
same,Potency,[7],10.6 µM (active) and 8.41 µM (active)
same,Potency,[13],inactive
same,Potency,[9],inactive
same,Potency,[14],inactive
same,Potency,[10],23.7 µM (active)
same,Potency,[11],26.6 µM (active)
same,Potency,[12],11.9 µM (active) and 9.44 µM (active)
CN(C)CCN(Cc1ccc(Cl)cc1)c1ccccn1,Potency,[1],inactive
same,Potency,[2],12.7 µM (active)
same,Potency,[4],inactive
same,Potency,[6],11.4 µM (active)
same,Potency,[7],10.1 µM (active)
same,Potency,[8],inactive
same,Potency,[9],inactive
same,Potency,[10],inactive
same,Potency,[11],inactive
same,Potency,[12],inactive
CCCCCCc1ccc(-c2ccc(C#N)cc2)cc1,Potency,[1],inactive
same,Potency,[2],inactive
same,Potency,[3],inactive
same,Potency,[4],inactive
same,Potency,[6],inactive
same,Potency,[7],inactive
same,Potency,[8],inactive
same,Potency,[9],inactive
same,Potency,[10],inactive
CCCCCCCCO[C@@H]1O[C@H](CO)[C@@H](O)[C@H](O)[C@H]1O,Potency,[1],inactive
same,Potency,[16],inactive
same,Potency,[3],inactive
same,Potency,[4],inactive
same,Potency,[5],inactive
same,Potency,[6],inactive
same,Potency,[7],inactive
same,Potency,[8],inactive
same,Potency,[9],inactive
same,Potency,[14],inactive
same,Potency,[19],inactive
same,Potency,[15],inactive
same,Potency,[10],inactive
same,Potency,[11],inactive
same,Potency,[12],inactive
S=C([S-])NCCNC(=S)[S-].[Mn+2],Potency,[1],inactive
same,Potency,[2],61.1 µM (active)
same,Potency,[3],61.1 µM (active)
same,Potency,[4],inactive
same,Potency,[5],inactive
same,Potency,[7],inactive
same,Potency,[8],inactive
same,Potency,[11],inactive
same,Potency,[12],inactive
CCCCOC(=O)CCCCCCCC(=O)OCCCC,Potency,[1],inactive
same,Potency,[2],inactive
same,Potency,[3],inactive
same,Potency,[4],inactive
same,Potency,[5],inactive
same,Potency,[6],inactive
same,Potency,[7],inactive
same,Potency,[8],inactive
same,Potency,[9],inactive
same,Potency,[10],inactive
same,Potency,[11],inactive
same,Potency,[12],inactive
CC(C)Nc1ccc(NC(C)C)c2c1C(=O)c1ccccc1C2=O,Potency,[1],inactive
same,Potency,[2],inactive
same,Potency,[3],inactive
same,Potency,[4],inactive
same,Potency,[5],inactive
same,Potency,[6],inactive
same,Potency,[7],inactive
same,Potency,[8],inactive
same,Potency,[13],inactive
same,Potency,[9],inactive
same,Potency,[14],inactive
same,Potency,[19],inactive
same,Potency,[10],inactive
same,Potency,[11],inactive
same,Potency,[12],inactive
CCCCCCCN,Potency,[1],inactive
same,Potency,[16],inactive
same,Potency,[4],inactive
same,Potency,[5],inactive
same,Potency,[6],inactive
same,Potency,[7],inactive
same,Potency,[8],inactive
same,Potency,[13],inactive
same,Potency,[9],inactive
same,Potency,[14],inactive
same,Potency,[19],inactive
same,Potency,[15],inactive
same,Potency,[10],inactive
same,Potency,[11],inactive
same,Potency,[12],inactive
CCN(CC)CCOC(=O)C(Cc1cccc2ccccc12)CC1CCCO1 (centres undefined),Potency,[1],inactive
same,Potency,[16],inactive
same,Potency,[3],inactive
same,Potency,[4],inactive
same,Potency,[5],inactive
same,Potency,[6],inactive
same,Potency,[9],inactive
same,Potency,[10],inactive
same,Potency,[11],inactive
same,Potency,[12],inactive
CN(C)c1ccc(/C=C/c2ccc([N+](=O)[O-])cc2)cc1,"viability change, negative = cytotoxic",[1],6.19% [at 7.04 µM]
same,"activity, negative = cytotoxicity",[16],-15.9% [at 8.53 µM]
same,"activity change, negative = cytotoxicity",[3],1.06% [at 8.55 µM]
same,"activity change, negative = cytotoxicity",[4],7.66% [at 7.04 µM]
same,"viability change, negative = cytotoxic",[5],-4.28% [at 8.47 µM]
same,"activity change, negative = cytotoxic",[6],14.3% [at 8.44 µM]
same,"activity, negative = cytotoxicity",[9],-15.2% [at 6.72 µM]
same,"activity change, negative = cytotoxicity",[10],18.2% [at 8.47 µM]
same,"activity, negative = inhibition",[11],68.2% [at 8.47 µM]
CCC(C)c1cc(C(C)(C)C)c(O)c(C(C)(C)C)c1 (centres undefined),Potency,[1],inactive
same,Potency,[16],inactive
same,Potency,[3],inactive
same,Potency,[4],inactive
same,Potency,[5],inactive
same,Potency,[6],inactive
same,Potency,[8],10.7 µM (active)
same,Potency,[9],inactive
same,Potency,[10],inactive
Nc1ncn([C@H]2C[C@H](O)[C@@H](CO)O2)c(=O)n1,Potency,[1],inactive
same,Potency,[16],0.106 µM (active)
same,Potency,[3],0.0298 µM (active)
same,Potency,[5],inactive
same,Potency,[7],inactive
same,Potency,[8],3.35 µM (active)
same,Potency,[9],inactive
same,Potency,[10],inactive
same,Potency,[11],inactive
same,Potency,[12],inactive
CCc1c(C(=O)NN2CCCCC2)nn(-c2ccc(Cl)cc2Cl)c1-c1ccc(Br)cc1,Potency,[1],12.3 µM (active)
same,Potency,[16],15.4 µM (active)
same,Potency,[4],inactive
same,Potency,[5],inactive
same,Potency,[6],15.4 µM (active)
same,Potency,[7],8.63 µM (active)
same,Potency,[13],13.8 µM [inconclusive] (active)
same,Potency,[9],inactive
same,Potency,[14],inactive
same,Potency,[19],27.3 µM (active)
same,Potency,[10],inactive
same,Potency,[12],inactive
O=P(O)(OCc1ccccc1)OCc1ccccc1,Potency,[1],inactive
same,Potency,[16],inactive
same,Potency,[3],inactive
same,Potency,[4],inactive
same,Potency,[5],inactive
same,Potency,[6],inactive
same,Potency,[7],inactive
same,Potency,[13],inactive
same,Potency,[9],inactive
same,Potency,[14],inactive
same,Potency,[19],inactive
same,Potency,[15],inactive
same,Potency,[10],inactive
same,Potency,[11],inactive
same,Potency,[12],inactive
